Measured values from PubChem BioAssay AID651820 (National Center for Advancing Translational Sciences (NCATS), 2012).
Out of some 340,000 compounds screened, about 12,000 (3.5%) were called active. Entries that show only a call come without a potency. About 18% were inconclusive and are not listed. This is one part of a sample in which actives are shown more often than they occur. Unmarked numbers belong to inactive results. Calls follow the shape of the dose curve; as a rule, active = well fitted inhibition curve with a large enough effect; inconclusive = small, poorly fitted or top-dose-only effect, or another doubt; inactive = no such curve, though single readings can be large or run the other way.

experiment: qHTS Assay for Inhibitors of Hepatitis C Virus (HCV); conditions: Huh7.5.1 HCVcc-Cre infection, luciferase reporter, 44 h; series mostly up to 41.8 µM
Method in brief: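 Infectious HCV cell culture screen: compound-treated cells (1,000/well, pre-plated 4 h) are infected with HCVcc-Cre at roughly 0.5 moi and grown 44 h. Infection is quantified by luciferase signal after 15 min substrate incubation at room temperature.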
Potency is read from the fitted curve at half-maximal effect.

Compound | Potency | activity change, negative = inhibition
O=C(N/N=C/c1ccc(OC(=O)c2ccccc2Cl)cc1)c1ccc(O)cc1 | inactive | 
C/[N+]([O-])=C\c1ccc([N+](=O)[O-])o1 | inactive | 
N=c1n(Cc2ccc(Cl)cc2)c2ccccc2n1CC(O)c1ccco1 (configuration not stated) | 11.2 µM (active) | 
COc1ccc(-c2csc(Nc3ccc(O)cc3)n2)cc1 | 12.6 µM (active) | 
CCCC[C@@H]1CN=C(N)N1CCc1cccc(F)c1 | inactive | 
CN(C(=O)CSc1nnc(-c2ccc(C(C)(C)C)cc2)n1C)C1CCS(=O)(=O)C1 (configuration not stated) | inactive | 
O=[N+]([O-])c1ccc(COc2ccccc2CN2CCOCC2)cc1 |  | -17.2% [at 8.37 µM]
NS(=O)(=O)c1cccc(NC(=O)CSc2nc3ccccc3n2-c2ccccc2)c1 | inactive | 
O=C(O)C(c1cccs1)C1(O)CCCCC1 (configuration not stated) | inactive | 
O=S(=O)(c1ccccc1)N1CCC(c2ccccc2)CC1 | inactive | 
COc1cc(OC)cc(-c2c(-c3cccs3)c3cc(-c4ccc(OC)nc4)ccc3n2C)c1 | inactive | 
COc1cccc(N2CCN(CC(=O)Nc3ccnn3C3CCCC3)CC2)c1 | 10 µM (active) | 
O=C(NCCN1CCN(Cc2ccccc2)CC1)c1cc2c(=O)[nH]c3ccccc3c2s1 | 12.6 µM (active) | 
Oc1[nH]c2ccccc2c1N=Nc1c(F)c(F)c(F)c(F)c1F | inactive | 
CC(C)(CNC(=O)Cc1ccc(Cl)cc1Cl)N1CCOCC1 | inactive | 
CC1CN(Cc2ccco2)C(=S)N(c2ccccc2)C1=O (configuration not stated) | inactive | 
O=C1CCCN2N=C(SCC(=O)Nc3ccc(Br)cc3)SC2=N1 | inactive | 
Cc1cc2nc3n(c2cc1C)CC1CC(C(=O)NCCC(C)C)N(C)C31 (configuration not stated) | inactive | 
O=C(COC(=O)COc1cc(Cl)c(Cl)cc1Cl)NC1CC1 | inactive | 
O=C1/C(=C/c2ccc3c(c2)OCO3)CCC/C1=C\c1ccc2c(c1)OCO2 | inactive | 
N[C@@H](Cc1ccccc1)C(=O)N1CCOCC1 | inactive | 
COc1cc(C(=O)Nc2nccs2)cc(OC)c1OC | 14.1 µM (active) | 
O=C1CC(C(=O)O)NC(=S)N1 (configuration not stated) | inactive | 

Compound | Potency | activity change, negative = inhibition
O=C(CC1SC(N2CCCC2)=NC1=O)Nc1ccc(C(=O)NCCc2ccc(F)cc2)cc1 (configuration not stated) | inactive | 
CC(=O)Nc1ccc(C(=O)Nc2cc(S(=O)(=O)N3CCOCC3)ccc2N2CCOCC2)cc1 | inactive | 
O=C(COC(=O)c1c(Cl)cccc1Cl)Nc1cccc(S(=O)(=O)NC2=NCCCCC2)c1 | inactive | 
Cc1cc(OCC(=O)NC2CCN(C)CC2)ccc1[N+](=O)[O-] | inactive | 
O=C(COC(=O)c1ccc(O)cc1O)NNC(=O)c1cccs1 | inactive | 
Cc1ccc(C(=O)NCC(c2cccs2)N(C)C)cc1S(=O)(=O)N1CCOCC1 (configuration not stated) | inactive | 
Cc1ccc(S(=O)(=O)N(Cc2cc3ccccc3[nH]c2=O)CC2CCCO2)cc1 (configuration not stated) | inactive | 
COc1ccccc1-n1cnc2cc(NS(=O)(=O)c3ccccc3)ccc21 | 22.4 µM (active) | 
Cc1nn(Cc2ccccc2)c(C)c1C(=O)N1CCN(CC(=O)Nc2ccccc2Cl)CC1 | inactive | 
COc1cccc(CC(=O)Nc2ccc(-c3csc(C)n3)cc2)c1 | inactive | 
CCC[C@H]1CCCC/C=C\CCCC(=O)OCCN1C(=O)OC(C)(C)C | inactive | 
COc1cccc(NC(=O)CS(=O)(=O)c2cn(CC(=O)N3CCOCC3)c3ccccc23)c1 | inactive | 
N#Cc1ccc(C2=CC(=O)C[C@H](c3ccc(Cl)cc3)C2)cc1 | inactive | 
CC(=O)Nc1ccc(S(=O)(=O)Oc2ccc(Br)cc2C(=S)N2CCOCC2)cc1 | inactive | 
CCN(CC)CCCNC(=O)Cn1cnc2sc(C)c(S(=O)(=O)N3CCN(c4ncccn4)CC3)c2c1=O | inactive | 
CC(OC(=O)Cc1ccc(F)cc1)C(=O)N1CCc2ccccc21 (configuration not stated) | inactive | 
O=[N+]([O-])c1ncc(Br)cc1Nc1ccccc1 | inactive | 
CCN(C(=O)COC(=O)CCOc1cccc(C)c1)c1c(N)n(Cc2ccccc2)c(=O)[nH]c1=O | inactive | 
Cc1cc(N2CCOCC2)nc(-c2ccc(Br)cc2)n1 | 10 µM (active) | 
CCN(c1ccccc1)S(=O)(=O)c1cc(C(=O)NCc2ccccn2)ccc1C | inactive | 
COc1ccc(-c2c(C)cc3oc(=O)cc(-c4ccccc4)c3c2C)cc1C=O | inactive | 
CCn1cc(/C=C2/SC(=S)NC2=O)c(C)n1 | inactive | 
CCOc1ncccc1C(=O)Nc1ccc(S(=O)(=O)Nc2nc(C)cc(C)n2)cc1 | inactive | 

Compound | Potency | activity change, negative = inhibition
Cc1cccc(-n2c(=O)c3c(C)c(C)sc3n(CC(N)=O)c2=O)c1 | inactive | 
COc1cc(OC)cc(-c2c(C#Cc3ccsc3)c3cc(-c4ccc(OC)cc4F)ccc3n2C)c1 | inactive | 
O=C(COc1coc(CN2CCN(c3ccccc3F)CC2)cc1=O)N1CCc2ccccc21 |  | 13.6% [at 8.37 µM]
CCOC(=O)c1ccccc1NC(=O)c1c(N)n(C)c(=O)[nH]c1=O | inactive | 
CC(=O)N1CCCc2cc(S(=O)(=O)CCC(=O)N3CCN(c4ccccc4)CC3)ccc21 | inactive | 
C[C@H]1CN([C@@H](C)CO)C(=O)Cc2cc(NC(=O)Cc3ccccc3)ccc2O[C@H]1CN(C)S(=O)(=O)c1cccs1 | inactive | 
COc1cccc(CC(=O)Nc2nc(-c3ccc(OC)c(OC)c3)cs2)c1 | 12.6 µM (active) | 
CCc1noc(C)c1C(=O)N1CCCSC1=Nc1ccccc1OC |  | 9.92% [at 8.37 µM]
O=C(O)CSCC(=O)Nc1cccc(C(F)(F)F)c1 | inactive | 
COc1ccccc1C(c1nnnn1C(C)(C)C)N1CCN(Cc2ccccc2)CC1 (configuration not stated) | inactive | 
OC(c1ccccc1)C(CN1CCOCC1)c1ccccc1 (configuration not stated) | 12.6 µM (active) | 
CCOc1ccc(S(=O)(=O)NCCC(=O)NCC(C)(C)N2CCOCC2)cc1 | inactive | 
COc1ccc(CC(=O)Nc2nc(-c3ccc(F)c(F)c3)cs2)cc1OC | 4.47 µM (active) | 
Cn1c(CCN2CCCC2)nc2cc(NS(=O)(=O)c3ccccc3)ccc21 | inactive | 
S=c1nc2ccccc2c2nc(-c3cccnc3)[nH]n12 | inactive | 
Cc1ccc(NC(=O)C2CCCN(S(=O)(=O)c3c(C)noc3C)C2)c(C)c1 (configuration not stated) | inactive | 
Cc1cc(C)cc(C(=O)NCCN2CCOCC2)c1 | inactive | 
COc1ccc(-n2c(C)nc3c(cnn3-c3ccccc3)c2=O)cc1 | 11.2 µM (active) | 
CC1CCCCC1NC(=O)c1cc(=O)[nH]c2ccccc12 (configuration not stated) | inactive | 
Cc1ccc(C)c(NC(=S)NNC(=S)Nc2ccc(C(C)C)cc2)c1 | 5.62 µM (active) | 
CCOC(=O)C1=C(c2ccccc2)NC(=O)NC1c1cc(OCC)c(O)c([N+](=O)[O-])c1 (configuration not stated) | inactive | 
